Data from PubChem BioAssay (NCATS).
Records with an inconclusive call do not appear. The source made the active and inactive calls. The call rests on the fitted dose curve; in most records, active means well fitted cell-killing curve with a large enough effect; inconclusive means small, poorly fitted or top-dose-only effect, or effect the other way; inactive means flat fitted curve, though single readings scatter.

Key:
Experiment in all cases: Primary qHTS to identify gynecologic anti-cancer compounds using libraries of approved drugs and bioactive compounds (AID 1345084); further: nearly all actives have a fitted effect of over 55% in size
[1] = test system: C33A; details: Gynecologic cancer cell panel viability, ATPlite luminescence, 48 h; series mostly up to 57.5 µM
Procedure, shortened: (§1)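 Measured: luminescence after ATPlite addition (15 min, RT). Exposure: 48 h, 37 C, 5% CO2.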

[2] = test system: CAOV3; details: Gynecologic cancer cell panel viability, ATPlite luminescence, 48 h; series mostly up to 57.5 µM
Procedure, shortened: as §1

[3] = test system: CASKI; details: Gynecologic cancer cell panel viability, ATPlite luminescence, 48 h; series mostly up to 57.5 µM
Procedure, shortened: as §1

[4] = test system: Es-2; details: Gynecologic cancer cell panel viability, ATPlite luminescence, 48 h; series mostly up to 57.5 µM
Procedure, shortened: as §1

[5] = test system: HeLa; details: Gynecologic cancer cell panel viability, ATPlite luminescence, 48 h; series mostly up to 57.5 µM
Procedure, shortened: as §1

[6] = test system: Hek293T; details: Gynecologic cancer cell panel viability, ATPlite luminescence, 48 h, control line for the selectivity index; series mostly up to 57.5 µM
Procedure, shortened: as §1

[7] = test system: JEG-3; details: Gynecologic cancer cell panel viability, ATPlite luminescence, 48 h; series mostly up to 57.5 µM
Procedure, shortened: as §1

[8] = test system: OV90; details: Gynecologic cancer cell panel viability, ATPlite luminescence, 48 h; series mostly up to 57.5 µM
Procedure, shortened: as §1

[9] = test system: PA-1; details: Gynecologic cancer cell panel viability, ATPlite luminescence, 48 h; series mostly up to 57.5 µM
Procedure, shortened: as §1

[10] = test system: SKOV3; details: Gynecologic cancer cell panel viability, ATPlite luminescence, 48 h; series mostly up to 57.5 µM
Procedure, shortened: as §1

[11] = test system: Tov-21-G; details: Gynecologic cancer cell panel viability, ATPlite luminescence, 48 h; series mostly up to 57.5 µM
Procedure, shortened: as §1

[12] = test system: Tov112D; details: Gynecologic cancer cell panel viability, ATPlite luminescence, 48 h; series mostly up to 57.5 µM
Procedure, shortened: as §1
On the % scale 0 is the no-effect control and ±100 the full control effect.

N[C@@H](CC(=O)N1CCn2c(nnc2C(F)(F)F)C1)Cc1[nH]nc2c(F)c(F)ccc12
inactive: Potency [1] | Potency [2] | Potency [3] | Potency [4] | Potency [5] | Potency [6] | Potency [7] | Potency [8] | Potency [9] | Potency [10] | Potency [11] | Potency [12]

C/C=C(\C)C(=O)O[C@H]1[C@@H](O[C@]2(COC(=O)CC(C)C)O[C@H](COC(=O)C(C)C)[C@@H](OC(C)=O)[C@@H]2O)O[C@H](COC(C)=O)[C@@H](O)[C@@H]1O
inactive: Potency [1] | Potency [2] | Potency [3] | Potency [4] | Potency [5] | Potency [6] | Potency [7] | Potency [8] | Potency [9] | Potency [10] | Potency [11] | Potency [12]

CC1=CC(=O)CC(C)(C)C1(O)CCC(C)O (stereo not drawn)
inactive: Potency [1] | Potency [2] | Potency [3] | Potency [4] | Potency [5] | Potency [6] | Potency [7] | Potency [8] | Potency [9] | Potency [10] | Potency [11] | Potency [12]

COC(=O)[C@]12C(=O)C(C)=C(O)[C@@]1(C)C(C)=CC1[C@@]34CC[C@@H](OC(C)=O)C(C)(C)C3[C@H](C[C@]12C)OC4=O (stereo partly drawn)
inactive: Potency [1] | Potency [2] | Potency [3] | Potency [4] | Potency [5] | Potency [6] | Potency [7] | Potency [8] | Potency [9] | Potency [10] | Potency [11] | Potency [12]

CC1CC(O)CC(C)(C)C1(O)CCO (stereo not drawn)
inactive: Potency [1] | Potency [2] | Potency [3] | Potency [4] | Potency [5] | Potency [6] | Potency [7] | Potency [8] | Potency [9] | Potency [10] | Potency [11] | Potency [12]

O=C(CCO[C@@H]1O[C@H](CO)[C@@H](O)[C@H](O)[C@H]1O)c1ccc(O)cc1
inactive: Potency [1] | Potency [2] | Potency [3] | Potency [4] | Potency [5] | Potency [6] | Potency [7] | Potency [8] | Potency [9] | Potency [10] | Potency [11] | Potency [12]

NCCCC[C@H](NC(=O)[C@@H]1Cc2ccccc2CN1C(=O)CCC(=O)c1ccccc1)C(=O)NCC(c1ccccc1)c1ccccc1
inactive: Potency [1] | Potency [2] | Potency [3] | Potency [4] | Potency [5] | Potency [6] | Potency [7] | Potency [8] | Potency [9] | Potency [10] | Potency [11] | Potency [12]

O=C(/C=C/c1ccc(O)cc1)O[C@H]1[C@@H]2C=CO[C@@H](O[C@@H]3O[C@H](CO)[C@@H](O)[C@H](O)[C@H]3O)[C@@H]2[C@@]2(CO)O[C@@H]12
inactive: Potency [1] | Potency [2] | Potency [3] | Potency [4] | Potency [5] | Potency [6] | Potency [7] | Potency [8] | Potency [9] | Potency [10] | Potency [11] | Potency [12]

C[C@@H]1O[C@@H](O[C@H]2[C@H](O[C@H]3CC[C@@]4(C)C(CC[C@]5(C)C4CC=C4[C@@H]6CC(C)(C)CC[C@]6(C(=O)O)CC[C@]45C)[C@]3(C)CO)OC[C@H](O)[C@@H]2O)[C@H](O)[C@H](O[C@@H]2OC[C@@H](O)[C@H](O)[C@H]2O)[C@H]1O (stereo partly drawn)
inactive: activity change, negative = cytotoxicity [1] -12% [at 11.6 µM] | activity change, negative = cytotoxicity [2] -8% [at 11.6 µM] | activity change, negative = cytotoxicity [3] -1.75% [at 11.6 µM] | activity change, negative = cytotoxicity [4] -1.5% [at 11.6 µM] | activity change, negative = cytotoxicity [5] 14.3% [at 11.6 µM] | activity change, negative = cytotoxicity [6] -9.01% [at 11.6 µM] | activity change, negative = cytotoxicity [7] -2.58% [at 11.6 µM] | activity change, negative = cytotoxicity [8] -5.88% [at 11.6 µM] | activity change, negative = cytotoxicity [9] -2.5% [at 11.6 µM] | activity change, negative = cytotoxicity [10] -0.901% [at 11.6 µM] | activity change, negative = cytotoxicity [11] -4.57% [at 11.6 µM] | activity change, negative = cytotoxicity [12] 4.64% [at 11.6 µM]

CC(=O)O[C@H]1[C@H](Oc2ccccc2COC(=O)C2(O)C=CCCC2=O)O[C@H](CO)[C@@H](O)[C@@H]1O (stereo partly drawn)
inactive: Potency [1] | Potency [2] | Potency [3] | Potency [4] | Potency [5] | Potency [6] | Potency [7] | Potency [8] | Potency [9] | Potency [10] | Potency [11] | Potency [12]

C#Cc1cnc2[nH]c(=O)n(C(CC)CC)c2n1
inactive: Potency [1] | Potency [2] | Potency [3] | Potency [4] | Potency [5] | Potency [6] | Potency [7] | Potency [8] | Potency [9] | Potency [10] | Potency [11] | Potency [12]

Cc1cc(C)cc(NC(=O)Cc2ccc(OC(C)(C)C(=O)O)cc2)c1
inactive: Potency [1] | Potency [2] | Potency [3] | Potency [4] | Potency [5] | Potency [6] | Potency [7] | Potency [8] | Potency [9] | Potency [10] | Potency [11] | Potency [12]

C=C1[C@H]2CC[C@]3(O)[C@@](CC[C@@H]4[C@](C)(C(=O)O)CCC[C@]43C)(C2)[C@H]1OC(=O)/C(C)=C\C
inactive: Potency [1] | Potency [2] | Potency [3] | Potency [4] | Potency [5] | Potency [6] | Potency [7] | Potency [8] | Potency [9] | Potency [10] | Potency [11] | Potency [12]

C=C1C(=O)O[C@H]2[C@H]1[C@@H](OC(=O)C(C)CO)C[C@@]1(C)[C@H](O)CCC(=O)[C@H]21 (stereo partly drawn)
inactive: Potency [1] | Potency [2] | Potency [3] | Potency [4] | Potency [5] | Potency [6] | Potency [7] | Potency [8] | Potency [9] | Potency [10] | Potency [11] | Potency [12]
